Measurements taken from PubChem BioAssay AID504389 (National Center for Advancing Translational Sciences (NCATS), 2011).
Results filed as inconclusive are left out. Active and inactive are the calls of the source. The call rests on the fitted dose curve; in most records, active means well fitted curve in the direction sought with a large enough effect; inconclusive means small, poorly fitted or top-dose-only effect, or effect the other way, or another doubt; inactive means no such curve, though single readings can be large or run the other way.

molecular target: Thyrotropin receptor (Homo sapiens) (UniProt P16473); experiment: qHTS Assay for Antagonists of the Thyroid Stimulating Hormone Receptor: SAR for Probe; conditions: HEK293-TSHR, TSH-stimulated cAMP HTRF, 2 h; series mostly up to 57.5 µM
From the text: TSH is an alpha/beta heterodimeric glycoprotein hormone secreted from the anterior pituitary gland which belongs to the glycoprotein hormone family. The actions of TSH are mediated by a seven-transmembrane receptor, which upon TSH binding couples preferentially to the G-alpha (s) protein (Gs), resulting in activation of adenylate cyclase and increase in cyclic adenosine 3', 5' monophosphate (cAMP). The TSH receptor (THSR) is mainly expressed in thyroid follicular cells and regulates their growth and function. This cell based assay was conducted on a TSHR transfected HEK 293 cell line, measuring cAMP stimulation using antibody-based Homogeneous Time Resolved Fluorescence (HTRF). Our goal is to identify small molecules that will inhibit (antagonize) the thyroid-stimulating hormone receptor (TSHR), a member of the 7 transmembrane-spanning receptor (7TMR) family of cell surface receptors. TSHR-mediated hyperthyroidism is important in thyroid pathology. The development of small molecule antagonists of TSHR may lead to therapeutic approaches for TSHR-mediated hyperthyroidism caused by constitutively activating mutations or stimulating auto-antibodies associated with Graves' disease. Graves' disease is the leading cause of hyperthyroidism and is caused by autoantibodies that stimulate TSHR (TsAbs) causing thyroid growth and unregulated overproduction of thyroid hormones and existing treatments have liabilities (agranulocytosis). In addition, TSHRs are known to be expressed in multiple extrathyroidal tissues including bone, brain, kidney, testis, fat and cells of the immune system but the role of the TSHR in these tissues is not clear. Therefore, TSHR antagonists/inverse agonists could be used as probes of extrathyroidal TSHR function. Finally, TSHR inverse agonists, which are a subclass of antagonists that inhibit agonist-independent (or basal or constitutive) TSHR signaling, could be used to inhibit TSH-independent signaling in patients with recurrent or metastatic thyroid cancer who are receiving thyroid hormone to suppress TSH. The present assay presents confirmation data for analogues of series of interest in the primary screening assay.
An anti cAMP antibody contains a fluorescent cryptate tag (excitation 337 nm; emission 620 nm) and the acceptor is cAMP-d2 (excitation 620 nm; emission 665 nm). When antibody and cAMP-d2 interact and are excited by a 337 nm light, a FRET occurs resulting in emission at 665 nm. The assay is competition between cAMP-d2 and cAMP (from the cell lysate). The homogeneous protocol allows for one step dispense after stimulation that is automation friendly. Step, Parameter, Value, Description 1, Cells, 3 uL, 2000 TSHR freshly harvested cells/well 1536 TC treated White solid bottom plate (Cells resuspended in 10 mM HEPES buffered HBSS and 70 uM RO 20-1724) 2, Compound, 23 nL, Libraries and controls 3, Compound, 1 uL, EC80 TSH (4 nM final) 4, Time, 2 hours, 37C 5, Reagent, 2 uL, cAMP antibody diluted 1:20 in lysis buffer 6, Time, 30 minutes, Room temperature 7, Detector, HTRF settings, Viewlux

Chain of Thyrotropin receptor (Homo sapiens) (P16473 whole entry, looked up): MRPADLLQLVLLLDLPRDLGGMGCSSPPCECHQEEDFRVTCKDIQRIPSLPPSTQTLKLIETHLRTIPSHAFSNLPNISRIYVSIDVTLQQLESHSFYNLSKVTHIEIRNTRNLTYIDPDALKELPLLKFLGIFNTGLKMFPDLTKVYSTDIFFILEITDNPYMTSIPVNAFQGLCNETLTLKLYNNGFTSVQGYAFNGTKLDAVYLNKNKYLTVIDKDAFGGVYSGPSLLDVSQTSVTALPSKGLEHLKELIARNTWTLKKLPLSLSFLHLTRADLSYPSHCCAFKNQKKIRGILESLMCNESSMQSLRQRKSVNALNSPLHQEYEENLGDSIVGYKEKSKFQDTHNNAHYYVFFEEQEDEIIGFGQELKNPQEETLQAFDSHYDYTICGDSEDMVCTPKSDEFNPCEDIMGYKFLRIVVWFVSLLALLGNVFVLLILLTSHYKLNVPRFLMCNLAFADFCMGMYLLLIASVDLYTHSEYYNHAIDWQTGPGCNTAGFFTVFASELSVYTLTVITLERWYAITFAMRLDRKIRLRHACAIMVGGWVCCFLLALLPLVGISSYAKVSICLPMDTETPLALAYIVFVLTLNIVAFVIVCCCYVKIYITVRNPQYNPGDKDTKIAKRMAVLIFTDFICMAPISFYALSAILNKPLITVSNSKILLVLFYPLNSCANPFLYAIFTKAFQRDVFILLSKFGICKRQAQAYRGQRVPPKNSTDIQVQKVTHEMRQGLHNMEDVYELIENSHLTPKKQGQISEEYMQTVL

Potency, active:
COc1ccc(C2Nc3ccccc3C(=O)N2Cc2cccnc2)cc1COc1c(C)cccc1C (configuration not stated) 36.6 µM

Potency, inactive:
COc1ccc(C2Nc3ccccc3C(=O)N2Cc2ccccc2OC)cc1COc1c(C)cc(NC(C)=O)cc1C (configuration not stated)
COc1ccc(C2Nc3ccccc3C(=O)N2Cc2ccccc2)cc1COc1ccccc1OC (configuration not stated)
O=C1c2ccccc2NC(c2ccccc2O)N1Cc1ccccc1 (configuration not stated)
COc1ccc(-c2nc3ccccc3c(=O)n2Cc2ccco2)cc1COc1c(C)cccc1C
O=c1c2ccccc2nc(-c2ccccc2O)n1Cc1ccccc1
COc1ccc(C2Nc3ccccc3C(=O)N2Cc2ccc(C(F)(F)F)o2)cc1COc1c(C)cccc1C (configuration not stated)
